From PubChem
FUS yeast rescue: suppressors of FUS proteinopathy in yeast | S. cerevisiae FUS-expressing, growth rescue, OD600, 24 h | Potency, µM (titrated, usually from 76.6 µM), most hits filed as activators | hit rate 0.24% among 390,000; also: nearly all actives have a fitted effect of over 55% in size
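Compound concentration series was pinned onto galactose-induced FUS-expressing yeast seeded at OD 0.005. Plates sat 24hr at 30C; absorbance at 600 nm gave growth. DMSO served as background control.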
TDP43 rescue: rescues yeast growth from TDP-43 toxicity; hit rate 1.8% among 410,000; Potency, µM (series often up to 46.1 µM), most hits filed as activators; TDP-43 expressing yeast growth rescue, BacTiter-Glo, 24 h; also: nearly all actives have a fitted effect of over 50% in size
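Growth rescue of TDP-43-toxic yeast measured as ATP luminescence (BacTiter-Glo). Cells grown to mid-log in raffinose, induced in galactose at OD600=0.02, exposed to compound 24 hr at 30 deg C.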
aSyn rescue: rescues yeast growth from alpha-synuclein toxicity; Yeast expressing alpha-synuclein, growth rescue, BacTiter-Glo, 24 h; Potency, µM (top dose mostly 46.1 µM), usual class: activators; hit rate 0.14% among 370,000; also: nearly all actives have a fitted effect of over 65% in size
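Rescue of yeast growth: cells expressing toxic alpha-synuclein, induced in galactose at OD600 0.02, incubated with compound 24 h at 30 C. ATP luminescence quantified growth; inhibitors of toxicity appear as activators.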
Mito fusion yeast: mitochondrial division inhibition or fusion activation | S. cerevisiae fusion-defective mutant growth rescue, CellTiterGlo 48 h | Potency, µM (highest dose often 46.1 µM), usual class: activators | hit rate 0.23% among 320,000 | AID 485298; also: nearly all actives have a fitted effect of over 45% in size
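Read-out: ATP-based luminescence (CellTiterGlo, 10 min ambient) reporting growth of fusion-defective ts yeast after 48 hours at 37C on glycerol/ethanol YPEG medium in the presence of compound.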
Abeta yeast res: A-beta toxicity reversal in yeast; Potency, µM (titrated, usually from 46.1 µM), hits mostly activators; AID 1347071; yeast expressing A-beta42, growth rescue, OD600, 48 h; response scale: 0% DMSO, 100% iron-clioquinol control; hit rate 0.063% among 410,000; also: nearly all actives have a fitted effect of over 55% in size
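Yeast A-beta toxicity model in growth medium with pinned compounds, 48 h at 30 C; growth read as absorbance at 600 nm. Normalized to FeCl3/clioquinol equimolar mix (positive) and DMSO (negative).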
Hits are given with their value; 0 = inactive; ? = inconclusive; - = not tested or not shown; ! = not confirmed by another sample; [ ] = remark or other dose. Shown are actives, neighbours in structure and some others; about 2.2% of the full set was active somewhere. Calls follow the shape of the dose curve; as a rule, active = well fitted curve in the direction sought with a large enough effect; inconclusive = small, poorly fitted or top-dose-only effect, or another doubt; inactive = no such curve, though single readings can be large; an effect the other way counts as inactive or inconclusive.

SMILES	FUS yeast rescue	TDP43 rescue	aSyn rescue	Mito fusion yeast	Abeta yeast res
COc1ccc(N2CCN(c3nc4ccccc4nc3NS(=O)(=O)c3ccccc3)CC2)cc1	0	20µM	0	0	0
CC(C)Oc1ccc(C2CC(=O)N(c3cccc(Br)c3)C2=O)cc1 (stereo not drawn)	0	20µM	0	0	0
CSc1nc2ccc(NS(=O)(=O)c3cccc(Cl)c3Cl)cc2s1	?	32µM	0	35µM	0
Cc1ccc(Nc2n[nH]c(C)c2[N+](=O)[O-])cc1	0	0	0	0	0
CC(=O)Nc1cccc(/C(C)=N/NC(=S)NC(C)C)c1	0	0	0	0	0
COc1ccc2c(c1)CC(NC(=O)Nc1ccc(Br)c(C)c1)CO2 (stereo not drawn)	0	0	-	-	0
Cc1ccc(CCNC(=O)c2cc(-c3ccccc3)n[nH]2)cc1	0	0	-	-	0
CC(=O)Nc1ccc(/C=C/c2sc3ccccc3[n+]2CCCCI)cc1	-	-	0	-	-
Cc1cc(C)n2nc(-c3cccc(Br)c3)cc2n1	0	11µM	0	0	0
Cc1ccc(OCC(=O)Nc2nc(-c3ccccn3)cs2)c(C)c1	0	?	22µM	0	0
CC(=O)N1CCCc2cc(S(=O)(=O)N3CCCC(C(=O)N4CCN(c5ccccc5)CC4)C3)ccc21 (stereo not drawn)	0	0	0	0	0
Cc1c(C(=O)NCc2cccc(Cl)c2)sc2nc3n(c(=O)c12)CCCC3	0	22.4µM	-	-	0
Cc1ccccc1N1CCN(CCN2C(=O)CC(=C3c4ccccc4-c4ccccc43)C2=O)CC1	?	0	0	-	0
CCCOc1cccc(C(=O)N(Cc2ccccc2)C2CCS(=O)(=O)C2)c1 (stereo not drawn)	0	0	0	0	0
CCc1ccc(-n2c(N3CCN(c4ccc(F)cc4)CC3)nc3ccccc3c2=O)cc1	0	0	-	-	0
O=C1[C@@H]2C(c3ccccc3Cl)=NO[C@@H]2C(=O)N1Cc1ccccc1	0	14µM	0	0	?
CN(C)S(=O)(=O)c1ccc(Nc2ccc(-c3ccc4c(c3)OCCO4)nn2)cc1	0	0	0	0	0
O=C(Nc1ccccc1)C1=C[C@H](c2coc3ccccc3c2=O)C[C@H](OCc2ccc(CO)cc2)O1	?	20µM	0	0	0
CCOC(=O)c1c(NC(=O)C2C3C=CC(CC3)C2C(=O)O)sc(C)c1CC (stereo not drawn)	0	0	0	7.1µM	0
COc1ccccc1N1CCN(CCN2C(=O)CC(=C3c4ccccc4-c4ccccc43)C2=O)CC1	16µM	0	0	-	0
COc1ccc(/C=C/C(=O)Nc2ccc(OC)nc2)cc1	0	0	0	0	0
COc1ccc(C(=O)OCN2C(=O)c3ccccc3C2=O)cc1	0	10µM	?	0	0
COc1ccc(NCc2cc3cc4c(cc3n(CC(=O)Nc3ccc(C)c(C)c3)c2=O)OCO4)cc1	?	0	0	-	0
Cc1ccc(Sc2ccc(CO)cc2[N+](=O)[O-])cc1	0	14µM	0	0	0
CSCC(=O)N1CCCC(CO)(Cc2ccccc2C)C1 (stereo not drawn)	0	0	0	22µM	0
SMILES	FUS yeast rescue	TDP43 rescue	aSyn rescue	Mito fusion yeast	Abeta yeast res
CCc1nnc(NC(=O)CSc2nnc(-c3ccco3)n2CCOC)s1	0	0	0	5.6µM	0
OC[C@@H]1CCC[C@@H](n2cnc3c(=S)nc[nH]c32)O1	-	-	0	-	-
COc1ccc(Nc2nc(-c3cccs3)cs2)c(OC)c1	0	12.6µM	-	0	0
O=C(c1cc(-c2ccc(O)cc2)on1)N1CCc2ccccc2C1	0	14µM	0	0	0
Nn1c(SCc2cccc3ccccc23)nnc1-c1cc(-c2ccc(F)cc2)n[nH]1	0	-	-	-	-
Cc1c(C2(O)CCCCC2)[nH]c2ccc(C(F)(F)F)cc12	0	3.55µM	0	-	0
Brc1ccc(CSc2nnc(-c3cccnc3)o2)cc1	0	0[9.22 µM]	0	0	0
Cc1ccc(-c2csc(NC(=O)c3c(C)noc3C)n2)s1	-	11µM	0	-	0
O=C(O)c1ccccc1Nc1ccccc1	0	0	0	23µM!	0
COc1ccccc1-c1nnc2sc(COc3ccc(Cl)cc3)nn12	?	17.8µM	0	0	0
CCN1C(C(=O)c2ccccc2)=C(OC(=O)COc2ccccc2)c2ccccc2S1(=O)=O	0	?	-	-	0
OCCNc1ncnc2c1c(-c1ccccc1)c(-c1ccccc1)n2Cc1ccco1	0	0	12.6µM	0	0
CCOC(=O)c1[nH]c2ccc(C(=O)OC)cc2c1C(=O)OCC	0	0	0	0	0
CC(=O)N(O)c1ccc(C=Cc2ccccc2)cc1	0	14.1µM	0	-	0
Cc1ccc(O)c(C(=O)/C=C/c2ccc3c(c2)OCCO3)c1	0	17.8µM	0	0	0
COc1ccc(-n2c(Cc3cccs3)nnc2SCC(=O)Nc2ccc(OCc3ccccc3)cc2)cc1	0	-	-	-	-
N/C(=N\OC(=O)c1cccc(Br)c1)c1ccccc1	0	13µM	0	0	0
Cc1ccc(CNc2ncnc3[nH]ncc23)o1	-	-	0	-	-
COc1ccc(NC2c3ncccc3C(=O)N2Cc2ccccc2)c(OC)c1 (stereo not drawn)	?	0	0	0	0
Cc1onc(-c2ccccc2Cl)c1C(=O)NCC1CCCO1 (stereo not drawn)	0	0	0	0	0
Cc1ccc(-c2nc3ccc(Cl)cn3c2Cc2cccc(F)c2)cc1	0	14µM	?	-	0
CCOC(=O)CSc1nnc(CNc2ccc(Cl)cc2)n1-c1ccccc1	0	?	0	0	0
CC[C@H]1C(c2ccc(F)cc2)=NN(c2ccccc2)[C@@H]1CO	0	11µM	0	-	?
CCOC(=O)C1CCN(C(=O)c2cc3cc(Cl)ccc3[nH]2)CC1	0	16µM	0	0	0
O=C(Nc1cccc(OC(=O)c2ccc(Br)o2)c1)c1ccccc1	0	22µM	0	?	0
SMILES	FUS yeast rescue	TDP43 rescue	aSyn rescue	Mito fusion yeast	Abeta yeast res
O=C(OCCCOc1ccc(F)cc1)c1ccc(O)cc1O	0	13µM	0	0	0
COc1cc(/C=N/Nc2nc(Nc3ccccc3)nc(N3CCOCC3)n2)ccc1OC(=O)c1ccco1	?	20µM	0	0	0
CCn1c(=O)c2cc(C(=O)N(C)c3ccc(OC)cc3OC)sc2c2ccccc21	2µM	0	0	0	0
CN(C)c1nc(OCCNC(=O)Nc2ccc(Cl)cc2)nc(N(C)C)n1	0	0	0	0	0
CCOC(=O)c1nnn(-c2nonc2N)c1CSc1ccccc1	0	?	0	0	0
O=C1CSC(c2cccc(Cl)c2Cl)N1c1ccccn1 (stereo not drawn)	0	14µM	0	0	0
CC(c1ccccc1)n1cc2c(c1-c1ccccc1Br)c(=O)n(C)c(=O)n2C (stereo not drawn)	?	14µM	-	-	0
O=C(CSc1ccc(-c2cccs2)nn1)N1CCCCC1	-	22.4µM	0	0	0
